Laboratory results from article PMC7862700, “An all-to-all approach to the identification of sequence-specific readers for epigenetic DNA modifications on cytosine”.

Tests used:
Test in all cases: DAPPL (digital affinity profiling via proximity ligation, sequencing); 10 mM Tris-HCl pH 7.5, 50 mM NaCl, 1 mM DTT, 4% glycerol, room temperature, 30 min; GST-TFs on glutathione beads, 16-mer random dsDNA library, 0.1% formaldehyde crosslink after washing; high values mean tight binding
Conditions in all cases: protein: recombinant; tags: N-terminal GST; dsDNA, one strand shown
[1] = biological target: T1, ERF (Homo sapiens, UniProt P50548 1-548)
T1 sequence: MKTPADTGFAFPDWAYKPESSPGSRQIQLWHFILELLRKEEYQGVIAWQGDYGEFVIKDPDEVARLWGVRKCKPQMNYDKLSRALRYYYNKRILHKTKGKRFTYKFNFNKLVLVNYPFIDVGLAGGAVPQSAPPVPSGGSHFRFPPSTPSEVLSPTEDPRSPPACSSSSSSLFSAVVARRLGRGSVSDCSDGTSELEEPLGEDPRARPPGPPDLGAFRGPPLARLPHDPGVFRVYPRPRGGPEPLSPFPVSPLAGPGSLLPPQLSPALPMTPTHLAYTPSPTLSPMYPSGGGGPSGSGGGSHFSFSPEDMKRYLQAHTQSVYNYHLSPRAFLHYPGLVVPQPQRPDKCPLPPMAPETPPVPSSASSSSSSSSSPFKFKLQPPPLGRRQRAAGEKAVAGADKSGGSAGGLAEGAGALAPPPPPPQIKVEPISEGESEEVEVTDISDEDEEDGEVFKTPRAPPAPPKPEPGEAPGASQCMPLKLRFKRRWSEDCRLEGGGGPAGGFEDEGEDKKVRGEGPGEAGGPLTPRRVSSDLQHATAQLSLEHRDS
Method in brief: (§1)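 Binding signal is given per hexamer as its read frequency for a factor divided by its frequency in the tag-only sample. GST-fused human transcription factors were expressed in yeast, captured on glutathione beads, barcoded with DNA and pooled with that sample, then incubated with 200 nmole of a 16-mer random double-stranded DNA library in Tris/NaCl/DTT/glycerol buffer for 30 min at room temperature. The pools were then washed, crosslinked, proximity-ligated, amplified by PCR and sequenced on an Illumina NextSeq500.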

[2] = biological target: T2, ETV3L (Homo sapiens, UniProt Q6ZN32 1-361)
T2 sequence: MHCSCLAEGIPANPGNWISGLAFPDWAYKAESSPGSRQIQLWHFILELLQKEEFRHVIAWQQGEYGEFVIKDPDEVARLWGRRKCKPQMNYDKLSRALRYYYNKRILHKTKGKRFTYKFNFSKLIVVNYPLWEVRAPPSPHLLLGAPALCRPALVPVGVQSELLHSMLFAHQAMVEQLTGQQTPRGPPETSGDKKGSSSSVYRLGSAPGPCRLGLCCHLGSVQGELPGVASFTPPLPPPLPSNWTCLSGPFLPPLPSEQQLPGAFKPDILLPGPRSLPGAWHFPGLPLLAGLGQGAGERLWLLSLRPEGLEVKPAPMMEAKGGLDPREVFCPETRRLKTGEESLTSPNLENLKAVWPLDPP
Method in brief: as §1

[3] = biological target: T3, ETS2 (Homo sapiens, UniProt P15036 1-469)
T3 sequence: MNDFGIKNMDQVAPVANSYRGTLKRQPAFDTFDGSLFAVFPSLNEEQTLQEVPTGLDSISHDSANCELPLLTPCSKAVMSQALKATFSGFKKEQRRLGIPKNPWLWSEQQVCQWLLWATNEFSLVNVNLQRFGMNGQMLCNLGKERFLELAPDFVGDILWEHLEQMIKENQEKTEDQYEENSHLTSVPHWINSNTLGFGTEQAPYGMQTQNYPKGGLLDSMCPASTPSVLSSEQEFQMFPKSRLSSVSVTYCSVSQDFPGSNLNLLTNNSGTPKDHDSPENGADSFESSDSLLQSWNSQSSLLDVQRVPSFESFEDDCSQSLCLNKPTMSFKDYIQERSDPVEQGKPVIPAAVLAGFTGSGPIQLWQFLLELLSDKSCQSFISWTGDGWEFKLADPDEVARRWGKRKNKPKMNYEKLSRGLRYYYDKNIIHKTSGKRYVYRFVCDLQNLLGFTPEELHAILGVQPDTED
Method in brief: as §1

[4] = biological target: T4, SPDEF (Homo sapiens, UniProt O95238 1-335)
T4 sequence: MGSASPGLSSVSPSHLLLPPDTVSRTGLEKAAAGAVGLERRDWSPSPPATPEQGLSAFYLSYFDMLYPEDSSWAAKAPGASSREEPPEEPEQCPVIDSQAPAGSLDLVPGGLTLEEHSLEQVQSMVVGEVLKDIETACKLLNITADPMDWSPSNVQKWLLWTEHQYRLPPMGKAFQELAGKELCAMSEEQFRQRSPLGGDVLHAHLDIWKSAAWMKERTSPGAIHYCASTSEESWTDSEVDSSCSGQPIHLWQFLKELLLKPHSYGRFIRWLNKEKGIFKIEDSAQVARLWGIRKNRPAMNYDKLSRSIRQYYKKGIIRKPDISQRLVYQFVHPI
Method in brief: as §1

[5] = biological target: T5, ETV7 (Homo sapiens, UniProt Q9Y603 1-341)
T5 sequence: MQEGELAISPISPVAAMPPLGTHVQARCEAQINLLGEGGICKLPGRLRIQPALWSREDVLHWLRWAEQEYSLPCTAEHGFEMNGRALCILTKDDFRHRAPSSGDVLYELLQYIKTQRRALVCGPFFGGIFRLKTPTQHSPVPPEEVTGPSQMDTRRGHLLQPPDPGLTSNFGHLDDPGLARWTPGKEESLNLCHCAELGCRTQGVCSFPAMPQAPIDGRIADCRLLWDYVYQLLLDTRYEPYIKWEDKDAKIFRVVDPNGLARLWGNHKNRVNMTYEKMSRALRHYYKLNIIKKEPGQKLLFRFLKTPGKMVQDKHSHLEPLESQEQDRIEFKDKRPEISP
Method in brief: as §1

[6] = biological target: T6, ELF5 (Homo sapiens, UniProt Q9UKW6-2 1-255)
T6 sequence: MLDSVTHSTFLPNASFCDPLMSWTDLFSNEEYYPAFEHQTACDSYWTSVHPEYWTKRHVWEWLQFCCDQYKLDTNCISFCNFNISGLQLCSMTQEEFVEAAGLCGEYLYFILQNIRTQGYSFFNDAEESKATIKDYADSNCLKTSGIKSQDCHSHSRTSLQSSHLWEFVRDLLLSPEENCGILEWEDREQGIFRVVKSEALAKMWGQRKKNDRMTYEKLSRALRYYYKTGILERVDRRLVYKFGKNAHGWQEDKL
Method in brief: as §1

[7] = biological target: T7, ETV3 (Homo sapiens, UniProt P41162-2 1-143)
T7 sequence: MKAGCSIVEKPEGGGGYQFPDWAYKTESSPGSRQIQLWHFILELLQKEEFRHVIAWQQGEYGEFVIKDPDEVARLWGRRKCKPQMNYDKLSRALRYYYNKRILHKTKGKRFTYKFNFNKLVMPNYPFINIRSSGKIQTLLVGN
Method in brief: as §1

[8] = biological target: ETV6 (Homo sapiens, UniProt P41212 1-452)
Chain of ETV6 (P41212 whole entry): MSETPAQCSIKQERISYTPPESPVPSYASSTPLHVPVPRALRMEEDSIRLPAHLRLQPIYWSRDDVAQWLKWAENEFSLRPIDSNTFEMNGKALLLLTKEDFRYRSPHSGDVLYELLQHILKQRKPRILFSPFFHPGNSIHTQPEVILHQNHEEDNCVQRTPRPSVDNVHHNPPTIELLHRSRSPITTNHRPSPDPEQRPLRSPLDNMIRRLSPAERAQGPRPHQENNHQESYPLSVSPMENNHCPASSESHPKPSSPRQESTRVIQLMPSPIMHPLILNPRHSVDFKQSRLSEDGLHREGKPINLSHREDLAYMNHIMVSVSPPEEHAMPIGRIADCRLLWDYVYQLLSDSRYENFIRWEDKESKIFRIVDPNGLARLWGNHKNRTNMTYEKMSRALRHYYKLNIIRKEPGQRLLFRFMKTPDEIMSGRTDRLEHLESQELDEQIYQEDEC
Method in brief: as §1

Row | Sequence | binding signal [1] | binding signal [2] | binding signal [3] | binding signal [4] | binding signal [5] | binding signal [6] | binding signal [7] | binding signal [8]
1 | TTCTAA | 1.23 fold enrichment (6-mer frequency, TF over GST control) | 1.16 fold enrichment (6-mer frequency, TF over GST control) | 1.26 fold enrichment (6-mer frequency, TF over GST control) | 1.22 fold enrichment (6-mer frequency, TF over GST control) | 1.23 fold enrichment (6-mer frequency, TF over GST control) | 1.17 fold enrichment (6-mer frequency, TF over GST control) | 1.19 fold enrichment (6-mer frequency, TF over GST control) | 1.24 fold enrichment (6-mer frequency, TF over GST control)
2 | CCATTG | 1.07 fold enrichment (6-mer frequency, TF over GST control) | 1.22 fold enrichment (6-mer frequency, TF over GST control) | 1.14 fold enrichment (6-mer frequency, TF over GST control) | 1.02 fold enrichment (6-mer frequency, TF over GST control) | 1.24 fold enrichment (6-mer frequency, TF over GST control) | 1.19 fold enrichment (6-mer frequency, TF over GST control) | 1.19 fold enrichment (6-mer frequency, TF over GST control) | 1.12 fold enrichment (6-mer frequency, TF over GST control)
3 | CCCACT | 1.42 fold enrichment (6-mer frequency, TF over GST control) | 1.37 fold enrichment (6-mer frequency, TF over GST control) | 1.32 fold enrichment (6-mer frequency, TF over GST control) | 1.27 fold enrichment (6-mer frequency, TF over GST control) | 1.28 fold enrichment (6-mer frequency, TF over GST control) | 1.31 fold enrichment (6-mer frequency, TF over GST control) | 1.32 fold enrichment (6-mer frequency, TF over GST control) | 1.37 fold enrichment (6-mer frequency, TF over GST control)
4 | CCCTTG | 1.24 fold enrichment (6-mer frequency, TF over GST control) | 1.08 fold enrichment (6-mer frequency, TF over GST control) | 1.16 fold enrichment (6-mer frequency, TF over GST control) | 1.28 fold enrichment (6-mer frequency, TF over GST control) | 1.18 fold enrichment (6-mer frequency, TF over GST control) | 1.1 fold enrichment (6-mer frequency, TF over GST control) | 1.13 fold enrichment (6-mer frequency, TF over GST control) | 1.17 fold enrichment (6-mer frequency, TF over GST control)
5 | GTACTC | 1.06 fold enrichment (6-mer frequency, TF over GST control) | 1.15 fold enrichment (6-mer frequency, TF over GST control) | 1.13 fold enrichment (6-mer frequency, TF over GST control) | 1.02 fold enrichment (6-mer frequency, TF over GST control) | 1 fold enrichment (6-mer frequency, TF over GST control) | 1.12 fold enrichment (6-mer frequency, TF over GST control) | 1.11 fold enrichment (6-mer frequency, TF over GST control) | 1.14 fold enrichment (6-mer frequency, TF over GST control)
6 | CTACAA | 1.05 fold enrichment (6-mer frequency, TF over GST control) | 1.15 fold enrichment (6-mer frequency, TF over GST control) | 1.16 fold enrichment (6-mer frequency, TF over GST control) | 1.14 fold enrichment (6-mer frequency, TF over GST control) | 1.01 fold enrichment (6-mer frequency, TF over GST control) | 1.16 fold enrichment (6-mer frequency, TF over GST control) | 1.1 fold enrichment (6-mer frequency, TF over GST control) | 1.18 fold enrichment (6-mer frequency, TF over GST control)
7 | TGTACC | 1.17 fold enrichment (6-mer frequency, TF over GST control) | 1.34 fold enrichment (6-mer frequency, TF over GST control) | 1.38 fold enrichment (6-mer frequency, TF over GST control) | 1.47 fold enrichment (6-mer frequency, TF over GST control) | 1.26 fold enrichment (6-mer frequency, TF over GST control) | 1.27 fold enrichment (6-mer frequency, TF over GST control) | 1.35 fold enrichment (6-mer frequency, TF over GST control) | 1.28 fold enrichment (6-mer frequency, TF over GST control)
